What was measured:
Test in all cases: log2 ratio of Biotin-Ahx-Ub-VS probe labelling (fragment/DMSO); higher = less target engagement (more negative = stronger competition), active = hit call of the paper (q ≤ 0.05, log2 ratio ≤ -1)
Conditions in all cases: compound concentration: 200 uM; treatment time: 3 h
USP34 = USP34 (UniProt Q70CQ2)
In short: (§1)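 Each value is an average log2 ratio of fragment to vehicle, tested by unpaired t-test. The underlying Spectronaut label-free quantities were global-median-normalised, and only proteins with ≥2 unique peptides were included. Triplicate HEK293T lysate samples (495 µg) were exposed to fragment at 200 µM or vehicle for 3 h, then to Biotin-Ahx-Ub-VS at 0.5 µM final for 1 h, before NeutrAvidin enrichment of labelled DUBs, LysC and trypsin digestion, and diaPASEF LC-MS/MS.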

USP36 = target: T1, USP36 (UniProt Q9P275)
T1 sequence (whole entry): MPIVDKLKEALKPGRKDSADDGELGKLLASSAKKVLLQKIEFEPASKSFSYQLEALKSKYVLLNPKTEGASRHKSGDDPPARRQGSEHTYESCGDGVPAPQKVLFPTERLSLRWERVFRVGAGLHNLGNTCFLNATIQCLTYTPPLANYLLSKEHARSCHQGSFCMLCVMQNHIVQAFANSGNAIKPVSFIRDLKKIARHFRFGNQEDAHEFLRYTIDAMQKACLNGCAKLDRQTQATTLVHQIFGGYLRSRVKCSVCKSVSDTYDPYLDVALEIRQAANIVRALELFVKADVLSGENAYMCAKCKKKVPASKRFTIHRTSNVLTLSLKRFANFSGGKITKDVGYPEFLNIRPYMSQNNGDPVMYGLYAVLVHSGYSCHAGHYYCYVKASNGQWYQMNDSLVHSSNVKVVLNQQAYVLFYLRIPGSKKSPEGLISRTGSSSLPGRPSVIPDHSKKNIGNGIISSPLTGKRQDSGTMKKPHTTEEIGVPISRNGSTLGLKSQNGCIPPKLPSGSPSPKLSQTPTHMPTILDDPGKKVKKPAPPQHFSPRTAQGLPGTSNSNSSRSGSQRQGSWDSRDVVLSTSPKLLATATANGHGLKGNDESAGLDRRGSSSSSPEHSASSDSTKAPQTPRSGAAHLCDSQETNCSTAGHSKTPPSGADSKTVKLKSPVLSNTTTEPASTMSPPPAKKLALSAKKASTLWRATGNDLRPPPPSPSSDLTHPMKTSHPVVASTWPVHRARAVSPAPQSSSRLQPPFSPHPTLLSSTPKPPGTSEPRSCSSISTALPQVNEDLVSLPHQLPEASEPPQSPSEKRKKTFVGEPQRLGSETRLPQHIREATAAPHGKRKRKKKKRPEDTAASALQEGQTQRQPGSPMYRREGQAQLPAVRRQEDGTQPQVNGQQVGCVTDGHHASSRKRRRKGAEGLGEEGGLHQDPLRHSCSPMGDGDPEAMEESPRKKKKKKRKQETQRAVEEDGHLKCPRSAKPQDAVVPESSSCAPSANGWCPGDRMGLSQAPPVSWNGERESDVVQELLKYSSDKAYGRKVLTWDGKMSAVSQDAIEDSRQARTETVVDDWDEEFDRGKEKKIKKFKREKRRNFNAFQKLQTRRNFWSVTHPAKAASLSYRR
In short: as §1

USP38 = target: T2, USP38 (UniProt Q8NB14)
T2 sequence (whole entry): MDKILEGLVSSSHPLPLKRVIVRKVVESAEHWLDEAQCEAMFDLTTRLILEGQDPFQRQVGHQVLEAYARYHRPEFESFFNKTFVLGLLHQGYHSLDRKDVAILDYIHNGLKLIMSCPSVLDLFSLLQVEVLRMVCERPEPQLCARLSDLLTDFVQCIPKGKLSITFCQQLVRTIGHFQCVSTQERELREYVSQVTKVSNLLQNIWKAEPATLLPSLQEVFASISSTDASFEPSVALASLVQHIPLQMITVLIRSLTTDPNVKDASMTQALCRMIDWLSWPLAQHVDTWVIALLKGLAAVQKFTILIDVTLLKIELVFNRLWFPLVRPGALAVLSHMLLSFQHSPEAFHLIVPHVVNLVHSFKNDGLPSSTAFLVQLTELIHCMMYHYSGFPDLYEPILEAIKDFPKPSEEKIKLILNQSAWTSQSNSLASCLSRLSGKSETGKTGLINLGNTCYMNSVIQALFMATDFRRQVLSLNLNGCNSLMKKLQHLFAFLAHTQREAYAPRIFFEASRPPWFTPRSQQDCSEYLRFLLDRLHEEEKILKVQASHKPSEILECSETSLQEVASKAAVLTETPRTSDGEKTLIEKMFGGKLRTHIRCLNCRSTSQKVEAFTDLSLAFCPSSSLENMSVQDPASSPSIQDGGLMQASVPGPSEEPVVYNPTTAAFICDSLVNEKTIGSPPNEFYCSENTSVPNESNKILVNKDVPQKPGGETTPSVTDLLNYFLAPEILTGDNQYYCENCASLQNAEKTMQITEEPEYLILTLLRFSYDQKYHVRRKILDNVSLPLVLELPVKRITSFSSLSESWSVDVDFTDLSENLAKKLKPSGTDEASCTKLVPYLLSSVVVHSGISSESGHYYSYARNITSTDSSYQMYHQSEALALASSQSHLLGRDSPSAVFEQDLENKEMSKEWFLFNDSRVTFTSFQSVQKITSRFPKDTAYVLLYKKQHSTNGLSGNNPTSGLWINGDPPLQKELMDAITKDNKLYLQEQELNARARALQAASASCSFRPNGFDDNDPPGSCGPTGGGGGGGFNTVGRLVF
In short: as §1

USP39 = target: T3, USP39 (UniProt Q53GS9)
T3 sequence (whole entry): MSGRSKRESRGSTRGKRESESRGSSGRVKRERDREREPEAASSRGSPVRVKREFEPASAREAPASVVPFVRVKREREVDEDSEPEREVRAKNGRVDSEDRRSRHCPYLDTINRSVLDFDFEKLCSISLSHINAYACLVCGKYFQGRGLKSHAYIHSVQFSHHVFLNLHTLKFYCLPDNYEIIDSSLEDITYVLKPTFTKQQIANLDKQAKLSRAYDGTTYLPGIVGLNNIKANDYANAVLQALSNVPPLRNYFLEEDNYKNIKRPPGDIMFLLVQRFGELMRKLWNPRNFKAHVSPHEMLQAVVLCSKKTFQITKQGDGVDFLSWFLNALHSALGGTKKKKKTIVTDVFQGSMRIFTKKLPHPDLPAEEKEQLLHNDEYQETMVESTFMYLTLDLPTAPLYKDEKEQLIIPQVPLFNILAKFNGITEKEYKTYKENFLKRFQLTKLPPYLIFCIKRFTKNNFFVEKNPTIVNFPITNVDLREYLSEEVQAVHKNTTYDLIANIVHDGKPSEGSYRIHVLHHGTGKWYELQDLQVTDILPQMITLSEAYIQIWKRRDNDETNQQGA
In short: as §1

USP4 = target: T4, USP4 (UniProt Q13107)
T4 sequence (whole entry): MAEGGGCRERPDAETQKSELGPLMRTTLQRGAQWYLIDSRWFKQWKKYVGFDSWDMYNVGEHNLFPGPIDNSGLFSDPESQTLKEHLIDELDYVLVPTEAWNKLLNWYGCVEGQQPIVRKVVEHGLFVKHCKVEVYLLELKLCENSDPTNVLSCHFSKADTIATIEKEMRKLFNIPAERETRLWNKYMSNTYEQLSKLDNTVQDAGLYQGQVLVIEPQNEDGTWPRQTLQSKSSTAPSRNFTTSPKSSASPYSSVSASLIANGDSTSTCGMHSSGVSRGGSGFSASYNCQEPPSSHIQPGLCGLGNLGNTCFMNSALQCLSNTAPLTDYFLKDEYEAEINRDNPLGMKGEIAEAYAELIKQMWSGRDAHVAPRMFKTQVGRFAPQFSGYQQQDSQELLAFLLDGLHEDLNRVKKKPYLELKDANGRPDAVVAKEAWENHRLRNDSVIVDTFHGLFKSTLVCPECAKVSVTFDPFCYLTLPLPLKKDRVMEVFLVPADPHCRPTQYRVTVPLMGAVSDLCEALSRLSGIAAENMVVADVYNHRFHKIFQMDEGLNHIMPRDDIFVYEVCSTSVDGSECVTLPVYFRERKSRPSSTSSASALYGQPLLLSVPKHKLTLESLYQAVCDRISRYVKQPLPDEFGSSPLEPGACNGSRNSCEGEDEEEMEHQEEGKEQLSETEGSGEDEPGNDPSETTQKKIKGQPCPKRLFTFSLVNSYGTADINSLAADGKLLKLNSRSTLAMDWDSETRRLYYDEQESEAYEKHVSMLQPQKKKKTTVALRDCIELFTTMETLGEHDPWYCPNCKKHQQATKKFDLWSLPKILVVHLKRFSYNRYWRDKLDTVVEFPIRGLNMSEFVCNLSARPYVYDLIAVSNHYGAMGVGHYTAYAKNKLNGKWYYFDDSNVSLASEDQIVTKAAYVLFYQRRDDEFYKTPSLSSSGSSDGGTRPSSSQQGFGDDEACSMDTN
In short: as §1

Measured: log2 ratio of Biotin-Ahx-Ub-VS probe labelling

USP34, sequence (Q70CQ2 whole entry, the tested form may be a part): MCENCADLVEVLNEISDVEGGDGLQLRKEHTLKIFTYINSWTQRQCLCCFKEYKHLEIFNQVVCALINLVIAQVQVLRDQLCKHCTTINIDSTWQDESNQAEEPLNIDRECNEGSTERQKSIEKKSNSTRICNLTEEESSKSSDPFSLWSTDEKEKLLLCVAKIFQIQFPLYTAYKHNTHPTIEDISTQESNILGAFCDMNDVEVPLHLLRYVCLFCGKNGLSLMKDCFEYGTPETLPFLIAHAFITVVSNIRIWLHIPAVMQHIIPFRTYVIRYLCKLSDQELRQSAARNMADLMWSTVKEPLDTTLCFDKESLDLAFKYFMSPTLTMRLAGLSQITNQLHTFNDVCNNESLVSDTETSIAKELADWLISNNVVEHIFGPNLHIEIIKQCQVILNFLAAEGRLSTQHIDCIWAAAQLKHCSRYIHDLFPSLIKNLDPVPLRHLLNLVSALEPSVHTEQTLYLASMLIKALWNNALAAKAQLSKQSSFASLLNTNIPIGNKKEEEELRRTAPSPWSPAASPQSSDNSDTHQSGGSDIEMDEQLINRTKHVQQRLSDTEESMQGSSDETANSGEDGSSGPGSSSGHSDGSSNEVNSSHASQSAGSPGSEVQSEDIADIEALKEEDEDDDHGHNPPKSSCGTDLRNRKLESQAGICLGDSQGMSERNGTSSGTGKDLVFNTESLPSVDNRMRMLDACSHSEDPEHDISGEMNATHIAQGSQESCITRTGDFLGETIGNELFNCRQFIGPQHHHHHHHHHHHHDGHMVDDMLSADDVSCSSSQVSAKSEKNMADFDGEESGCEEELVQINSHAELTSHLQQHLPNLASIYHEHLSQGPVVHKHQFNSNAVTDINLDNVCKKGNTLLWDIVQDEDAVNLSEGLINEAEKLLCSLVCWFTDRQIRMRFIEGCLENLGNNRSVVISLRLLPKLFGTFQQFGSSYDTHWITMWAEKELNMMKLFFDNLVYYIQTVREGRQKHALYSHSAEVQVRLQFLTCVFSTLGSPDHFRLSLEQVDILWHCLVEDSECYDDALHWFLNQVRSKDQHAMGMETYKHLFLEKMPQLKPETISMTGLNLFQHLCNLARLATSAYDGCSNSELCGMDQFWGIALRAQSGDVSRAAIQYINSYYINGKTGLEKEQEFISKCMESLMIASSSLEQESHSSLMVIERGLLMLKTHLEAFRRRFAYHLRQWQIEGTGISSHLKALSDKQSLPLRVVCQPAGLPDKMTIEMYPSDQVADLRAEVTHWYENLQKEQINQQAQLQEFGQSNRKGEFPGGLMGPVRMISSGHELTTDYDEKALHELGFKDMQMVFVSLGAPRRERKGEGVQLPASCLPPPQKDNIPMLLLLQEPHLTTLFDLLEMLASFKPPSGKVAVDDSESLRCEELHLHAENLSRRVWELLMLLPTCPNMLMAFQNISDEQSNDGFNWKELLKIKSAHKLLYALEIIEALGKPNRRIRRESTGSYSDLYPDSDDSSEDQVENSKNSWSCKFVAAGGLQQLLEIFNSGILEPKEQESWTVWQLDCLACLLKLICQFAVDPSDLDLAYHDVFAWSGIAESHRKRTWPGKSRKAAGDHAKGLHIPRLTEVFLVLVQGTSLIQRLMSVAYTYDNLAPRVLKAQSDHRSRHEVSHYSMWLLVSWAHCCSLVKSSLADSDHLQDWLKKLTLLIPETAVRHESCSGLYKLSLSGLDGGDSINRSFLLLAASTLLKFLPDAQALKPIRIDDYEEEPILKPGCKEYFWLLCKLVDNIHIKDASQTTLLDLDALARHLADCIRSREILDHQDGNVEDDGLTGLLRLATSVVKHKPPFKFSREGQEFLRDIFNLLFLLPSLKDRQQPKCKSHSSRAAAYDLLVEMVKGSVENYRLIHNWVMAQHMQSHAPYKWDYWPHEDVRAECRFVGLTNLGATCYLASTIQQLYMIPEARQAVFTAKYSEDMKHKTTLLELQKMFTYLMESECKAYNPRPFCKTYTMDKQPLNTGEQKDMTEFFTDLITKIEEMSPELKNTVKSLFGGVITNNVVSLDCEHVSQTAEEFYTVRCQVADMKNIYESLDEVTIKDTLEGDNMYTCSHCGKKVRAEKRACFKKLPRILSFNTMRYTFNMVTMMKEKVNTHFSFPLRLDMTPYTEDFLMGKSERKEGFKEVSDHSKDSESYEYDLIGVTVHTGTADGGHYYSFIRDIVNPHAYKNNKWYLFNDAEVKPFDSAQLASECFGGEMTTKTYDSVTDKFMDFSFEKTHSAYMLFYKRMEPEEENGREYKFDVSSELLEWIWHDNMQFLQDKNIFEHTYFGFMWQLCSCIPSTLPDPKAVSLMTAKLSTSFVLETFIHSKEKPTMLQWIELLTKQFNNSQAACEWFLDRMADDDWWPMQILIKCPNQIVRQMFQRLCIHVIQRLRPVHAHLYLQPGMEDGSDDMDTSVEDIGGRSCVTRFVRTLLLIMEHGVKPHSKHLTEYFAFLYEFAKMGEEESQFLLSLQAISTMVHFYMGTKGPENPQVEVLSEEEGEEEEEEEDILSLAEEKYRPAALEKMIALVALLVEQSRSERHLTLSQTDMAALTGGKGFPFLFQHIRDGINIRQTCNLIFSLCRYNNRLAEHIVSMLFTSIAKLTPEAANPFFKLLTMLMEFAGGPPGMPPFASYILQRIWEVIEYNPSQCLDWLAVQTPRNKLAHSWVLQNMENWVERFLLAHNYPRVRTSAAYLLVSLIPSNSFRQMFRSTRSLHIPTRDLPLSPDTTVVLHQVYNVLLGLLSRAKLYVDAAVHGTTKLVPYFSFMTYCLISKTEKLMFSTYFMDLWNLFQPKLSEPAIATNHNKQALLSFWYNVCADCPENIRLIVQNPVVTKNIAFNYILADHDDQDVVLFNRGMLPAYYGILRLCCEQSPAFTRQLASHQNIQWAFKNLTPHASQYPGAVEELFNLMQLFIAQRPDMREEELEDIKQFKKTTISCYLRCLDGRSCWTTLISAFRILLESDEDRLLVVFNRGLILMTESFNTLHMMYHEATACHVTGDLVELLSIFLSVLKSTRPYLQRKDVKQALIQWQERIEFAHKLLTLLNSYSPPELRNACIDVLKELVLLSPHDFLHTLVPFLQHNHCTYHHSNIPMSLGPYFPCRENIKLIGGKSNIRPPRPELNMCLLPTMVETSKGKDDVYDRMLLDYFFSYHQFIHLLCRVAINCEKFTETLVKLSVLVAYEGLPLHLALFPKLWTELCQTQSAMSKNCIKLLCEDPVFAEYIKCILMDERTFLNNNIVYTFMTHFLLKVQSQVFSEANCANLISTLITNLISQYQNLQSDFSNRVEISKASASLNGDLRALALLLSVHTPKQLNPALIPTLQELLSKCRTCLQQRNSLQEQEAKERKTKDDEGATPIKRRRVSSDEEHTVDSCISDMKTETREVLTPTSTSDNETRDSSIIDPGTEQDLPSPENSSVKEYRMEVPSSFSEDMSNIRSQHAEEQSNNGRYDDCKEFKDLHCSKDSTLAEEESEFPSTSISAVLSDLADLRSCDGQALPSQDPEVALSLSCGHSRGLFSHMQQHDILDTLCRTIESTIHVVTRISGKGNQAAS

Cc1cc(CC(C)NC(=O)CCl)n[nH]1 (stereo not given)
inactive: USP34 -0.00217 | USP36 -0.0115 | USP38 -0.279 | USP39 -0.196 | USP4 -0.0597
